Source: PubChem BioAssay
POLK inh: blocks human DNA polymerase kappa activity | purified Pol kappa, fluorescent DNA synthesis assay, 10 min | Q9UBT6 | 0.53% of 400,000 active | Potency, µM (highest dose often 107 µM), without a hit: at the highest dose activity, negative = inhibition, usual class: inhibitors; further: on the % scale 0 is the no-effect control and ±100 the full control effect
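Fluorescent qHTS in 1536-well format: enzyme (10 nM) and compound sat 15 min at room temperature before 50 nM substrate (final) was added. Signal taken at 0 and 10 min; no-enzyme buffer wells were negative controls.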
Pol eta inh: DNA polymerase eta (human) inhibition. Q9Y253. 1.2% of 390,000 active. Potency, µM (top dose mostly 114 µM), for the others: top-dose activity change, negative = inhibition, most hits filed as inhibitors. recombinant Pol eta, fluorescent DNA replication assay; further: on the % scale 0 is the no-effect control and ±100 the full control effect
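Pol eta (10 nM) was preincubated with compounds for 15 min at room temperature, after which fluorescent replication substrate (50 nM final) was added to start the reaction. Fluorescence was read kinetically at 0 and 10 min.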
Pol beta inh: DNA polymerase beta (human) inhibition | P06746 | Pol beta primer extension/strand displacement, fluorescence kinetic | Potency, µM (highest dose often 114 µM), for the others: at the top dose activity change, negative = inhibition, most hits filed as inhibitors | 1.3% of 340,000 active | AID 485314; further: on the % scale 0 is the no-effect control and ±100 the full control effect
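Homogeneous kinetic assay of primer extension and strand displacement by 10 nM Pol beta, preincubated 15 min at room temperature with compound before 50 nM substrate (final) was added. Read at 0 and 10 min; four-parameter Hill fit.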
L3MBTL1 block: blocks human L3MBTL1 | AlphaScreen L3MBTL1–H3K9me1 peptide binding | Potency, µM (highest dose often 57.1 µM), for the others: top-dose activity, negative = inhibition, usual class: inhibitors | 0.66% of 230,000 active | AID 485360; further: on the % scale 0 is the no-effect control and ±100 the full control effect; nearly all actives have a fitted effect of over 60% in size
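L3MBTL1 (50 nM) pre-complexed 30 min with biotinylated H3(1-15)K9me1 peptide (75 nM), then compounds added for 30 min at room temperature; AlphaScreen streptavidin donor/nickel chelate acceptor beads (10 ug/mL final) read after 30 min dark incubation.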
Pol iota inh: DNA polymerase iota (human) inhibition. Pol iota fluorescent replication assay, 10 min. Potency, µM (highest dose often 115 µM), for inactives: at the top dose activity, negative = inhibition, hits mostly inhibitors. 1% of 390,000 active
Target sequence (Q9UNA4 whole entry, looked up): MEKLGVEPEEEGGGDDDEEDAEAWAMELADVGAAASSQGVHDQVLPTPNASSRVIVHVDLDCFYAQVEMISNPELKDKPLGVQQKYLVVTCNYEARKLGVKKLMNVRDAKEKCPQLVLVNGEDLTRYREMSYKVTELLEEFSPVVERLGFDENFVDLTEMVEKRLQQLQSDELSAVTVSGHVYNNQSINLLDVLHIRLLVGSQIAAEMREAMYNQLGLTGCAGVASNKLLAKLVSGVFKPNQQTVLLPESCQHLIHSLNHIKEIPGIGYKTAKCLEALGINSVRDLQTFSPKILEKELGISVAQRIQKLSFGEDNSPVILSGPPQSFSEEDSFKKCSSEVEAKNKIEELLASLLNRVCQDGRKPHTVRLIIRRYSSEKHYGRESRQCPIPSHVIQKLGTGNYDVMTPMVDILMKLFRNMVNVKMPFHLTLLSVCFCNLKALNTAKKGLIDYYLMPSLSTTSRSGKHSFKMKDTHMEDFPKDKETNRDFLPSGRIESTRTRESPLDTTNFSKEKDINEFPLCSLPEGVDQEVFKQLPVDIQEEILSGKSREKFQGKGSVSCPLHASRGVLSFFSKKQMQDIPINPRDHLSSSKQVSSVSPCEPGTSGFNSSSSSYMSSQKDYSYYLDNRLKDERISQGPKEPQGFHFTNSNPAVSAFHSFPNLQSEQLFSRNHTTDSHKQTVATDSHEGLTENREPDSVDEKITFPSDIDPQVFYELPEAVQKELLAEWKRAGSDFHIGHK
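Pol iota at 10 nM preincubated 15 min with compounds at room temperature; reaction started with fluorescent substrate, 50 nM final. Fluorescence read kinetically at 0 and 10 min; buffer-only wells as negative control.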
APE1 inh: APE1 (human) endonuclease inhibition; Potency, µM (titrated, usually from 65.8 µM), for inactives: top-dose activity change, negative = inhibition, hits mostly inhibitors; 0.35% of 350,000 active; recombinant APE1, TAMRA/BHQ-2 abasic DNA cleavage fluorescence;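 further: plate controls were vehicle for no effect and reference inhibitor for full effect; nearly all actives have a fitted effect of over 55% in size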
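Step 1: APE1 (0.75 nM) with compound, 15 min RT. Step 2: add 50 nM fluorophore/quencher THF duplex. Step 3: three fluorescence reads 60 s apart (525/598 nm); read 3 minus read 1 = reaction progress.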
* hit, by the source's call; u = inconclusive; x = no result given; ! = repeats disagree; [ ] = remark or other dose. Hits are enriched below; roughly 2.5% of the tested compounds scored in any of these assays. The call rests on the fitted dose curve; in most records, active means well fitted curve in the direction sought with a large enough effect; inconclusive means small, poorly fitted or top-dose-only effect, or another doubt; inactive means no such curve, though single readings can be large; an effect the other way counts as inactive or inconclusive. Potency means the concentration at half of the fitted maximal effect.

SMILES | POLK inh | Pol eta inh | Pol beta inh | L3MBTL1 block | Pol iota inh | APE1 inh
CCN(C(=O)COC(=O)c1cccc(-n2cnnn2)c1)C1CCCCC1 | -18% | 8% | 35% | -14% | 126% | -6%
O=C(Nc1ccc(-n2nncc2-c2ccco2)cc1)c1cc2ccccc2oc1=O | 5.6µM* | 89µM* | 28µM* | -13% | 11µM* | u
Cc1ccccc1-n1c(SCC(=O)c2ccccc2)nnc1-c1ccc(F)cc1 | -17%[60.1 µM] | -15% | 3% | x | 1% | x
O=C(C1CCC1)N1CCN(S(=O)(=O)c2ccc(F)cc2)CC1 | 3% | -10% | x | 28% | 2% | 45%
O=c1c(C(c2ccccc2)c2c(O)sc3ccccc3c2=O)c(O)sc2ccccc12 | -2% | -13% | 32µM* | x | 21% | -9%
COc1cc2c(cc1OC)CN(C(=O)Cn1ccccc1=O)CC2 | -30% | 35µM* | 79µM* | u | u | -28%
Cc1cc(C(=O)COC(=O)c2ccc(NC(=O)CC#N)cc2)c(C)n1CCc1ccc(F)cc1 | -21% | -27% | x | -15% | -14% | 13%
CCCSc1cc(N2CCOCC2)nc(-c2ccccc2Cl)n1 | -6% | -10% | 79µM* | x | -5% | -2%
CC1=NN(c2nc(-c3ccc(Cl)cc3)cs2)C(=O)C1 | 50µM* | 45µM* | 35µM* | 40% | u | 2%
O=c1[nH]c2cc(F)ccc2c2ccc(F)cc12 | -23% | 20µM* | x | x | u | x
Cc1ccccc1CC(=O)Nc1sc(C(C)C)cc1C(=O)N1CCOCC1 | 7% | -6% | 14% | x | 38% | -8%
COc1cc2[nH]c(-c3ccc(C)cc3)cc(=O)c2cc1OC | -5% | -8% | 14% | -4% | -19% | -7%
Cc1ccc(NC(=O)CN(C)C(=O)c2cccc(S(=O)(=O)NCc3ccco3)c2)cc1 | u | u | x | u | 56µM* | -30%
CN(C)CC(O)Cn1c2ccc(Br)cc2c2cc(Br)ccc21 (configuration not stated) | 6%[19.4 µM] | x | x | x | x | -7%
CCc1cc(=O)n2c([nH]c3ccccc32)c1C#N | 7% | -5% | 8% | x | u | -2%
Oc1ccc(COCc2ccccc2)c2cccnc12 | -6% | -9% | u | 8.9µM* | -5% | 3%
CC1=C(C(=O)O)N2C(=O)C(NC(=O)c3nn(C)cc3Cl)C2SC1 (configuration not stated) | -11% | -29% | 28% | 4% | 13% | 2%
COc1cc(/C=C2\C(=N)N3N=C(S(C)(=O)=O)SC3=NC2=O)ccc1OCCOc1ccccc1C | -17% | 50µM* | 50µM* | x | 49% | u
CC(C)(C)C(=O)Nc1ccc(C(=O)Nc2cccc(Oc3ccc(C(=O)O)c(C(=O)O)c3)c2)cc1 | -32% | u | -2% | -6% | -30% | u
O=C(CSc1nnc(CNC(=O)c2c(F)cccc2F)o1)NCC1CCCO1 (configuration not stated) | 0% | -11% | 29% | x | 4% | 4%
NS(=O)(=O)c1cc(C(=O)N=Nc2c(O)[nH]c3ccccc23)ccc1Cl | -31% | u | 22µM* | -10% | 50µM* | -5%
COc1ccc(C(=O)N/N=C/c2ccc(OC)c(CN3CCCc4ccccc43)c2)cc1 | -20% | -3% | 20µM* | u | 44% | 1%
COc1ccc(Nc2nc3[nH]c(=O)cc(O)c3s2)cc1 | 6% | -19% | 45µM* | 8% | 84% | 5%
CCCN(CC(=O)Nc1ccccc1C)C(=O)CC(NC(=O)c1ccccc1)c1ccccc1 (configuration not stated) | -2% | -15% | x | 27% | 5% | 55%
N#CC(C#N)=C1C=C2C=C(N3CCOCC3)CCC2CC1 (configuration not stated) | -5% | -2% | 27% | -2% | 102% | -9%
